Screens from PubChem BioAssay.
Shiga toxin inh = A qHTS for Small Molecule Inhibitors of Shiga Toxin | AID 2315, 2010 | inhibition, % at 38.7 µM | actives 9.2% (n = 290,000) | Vero cells, Shiga toxin protein synthesis inhibition reporter; in the data active = inhibition mostly above about 28%, no sharp cut-off; inactive = mostly below about 43%; also: 0% is about no effect
Pf growth 96h = Primary qHTS for delayed death inhibitors of the malarial parasite plastid, 96 hour incubation. actives 6.9% (n = 320,000). P. falciparum luciferase reporter growth, 96 h. AID 504834, 2011. Potency, µM (highest dose often 28.7 µM), inactives show top-dose activity change, negative = inhibition, actives largely listed as inhibitors; also: potency is read from the fitted curve at half-maximal effect; % is scaled to controls: 0 for no effect and ±100 for the full control effect
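Delayed-death screen, second-generation endpoint: infected erythrocytes, 2% hematocrit, 0.05% parasitemia final; 96 hours at 37 C, 5% CO2; luciferase detection reagent; luminescence decrease equals reduced growth.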
HCV inh = qHTS Assay for Inhibitors of Hepatitis C Virus (HCV). Huh7.5.1 HCVcc-Cre infection, luciferase reporter, 44 h. Potency, µM (top dose mostly 41.8 µM), for inactives: at the highest dose activity change, negative = inhibition, usual class: inhibitors. actives 3.4% (n = 340,000). AID 651820, 2012; also: potency is read from the fitted curve at half-maximal effect; % is scaled to controls: 0 for no effect and ±100 for the full control effect
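A cell-based infection assay in which seeded cells (1,000 per well) receive test compound after 4 h, are inoculated with HCVcc-Cre at approximately 0.5 moi, and are incubated 44 h before luminescence detection.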
AMA1 RON2 block = qHTS for Inhibitors of AMA1-RON; Towards Development of Antimalarial Drug Lead: Primary Screen; Plasmodium falciparum AMA1 (3D7) - RON2 peptide interaction; AlphaScreen AMA1-biotinylated RON2 peptide binding; Potency, µM (top dose mostly 58.2 µM), for inactives: at the top dose activity change, negative = inhibition, actives largely listed as inhibitors; actives 0.2% (n = 360,000); AID 720542, 2013;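 also: potency is read from the fitted curve at half-maximal effect; 0% = vehicle wells and -100% = peptide control; nearly all actives have a fitted effect of over 45% in size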
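AMA1 (3D7) with his tag at 25 nM final met compounds first, then biotinylated RON2 peptide at 25 nM; detection used donor plus acceptor beads, 10 µg/mL apiece, read by AlphaScreen after 30 min at room temperature.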
Pf growth 48h = Primary qHTS for delayed death inhibitors of the malarial parasite plastid, 48 hour incubation. Potency, µM (titrated, usually from 28.7 µM), inactives show top-dose activity change, negative = inhibition, most hits filed as inhibitors. P. falciparum luciferase growth in erythrocytes, 48 h. actives 5.9% (n = 310,000); also: potency is read from the fitted curve at half-maximal effect; % is scaled to controls: 0 for no effect and ±100 for the full control effect
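Luminescence readout; reporter = integrated firefly luciferase in P. falciparum. RBC culture at 2% hematocrit, 0.1% parasitemia final, 37 C/5% CO2; decreased signal taken as growth inhibition.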
CHX counter = Cycloheximide Counterscreen for Small Molecule Inhibitors of Shiga Toxin; cell reporter, cycloheximide protein synthesis inhibition counterscreen; max response, %; actives 12% (n = 300,000); in the data active = max response mostly above about 13%, no sharp cut-off; inactive = mostly below about 14%; also: read at 38.3 µM for the half of the compounds with a filed dose; 0% is about no effect
Starred values were filed as active, the others as inactive; u = inconclusive; x = no result shown; [ ] = another dose, or the depositor's remark. An excerpt weighted towards active compounds, which were near 21% of everything screened. Unless noted, calls follow the shape of the dose curve; as a rule, active = well fitted curve in the direction sought with a large enough effect; inconclusive = small, poorly fitted or top-dose-only effect, or another doubt; inactive = no such curve, though single readings can be large; an effect the other way counts as inactive or inconclusive.

SMILES | Shiga toxin inh | Pf growth 96h | HCV inh | AMA1 RON2 block | Pf growth 48h | CHX counter
CCCNC(=O)N[C@H]1C=C[C@H](CC(=O)NC2CCCCC2)O[C@@H]1CO | x | x | x | 12% | x | x
Nc1cc(=O)[nH]c(SCc2ccccc2Cl)n1 | -2 | 28% | -4% | -14% | 40% | -2
O=C(CSc1nc2ncccc2[nH]1)Nc1ccc2c(c1)OCO2 | 69 | 24% | -3% | -5% | 10% | 17
CCCCn1c(=N)n(CC(=O)c2ccc(Br)s2)c2ccccc21 | -21 | 12µM* | u | -4% | 10µM* | -5
COc1ccc(C(=O)OCC(=O)NC2CCCC2)c(OC)c1 | 31 | 54% | -8% | 1% | 42% | 17*
Cc1cc(C(=O)N2CCc3ccccc3C2)no1 | 13 | 29% | 1% | -8% | 23% | 19*
CCOc1ccc(CCNC(=O)c2cccc(S(=O)(=O)N3CCCC3)c2)cc1OCC | x | u | u | -13% | 12µM* | x
Cc1ccc(OCC(=O)Oc2c(C)cccc2C)cc1 | 1 | 0.33µM* | 7% | 23% | 7% | 1
O=[N+]([O-])c1ccc(N2CCOCC2)cc1NC(c1ccccc1)c1ccccc1 | -3 | 2.1µM* | u | u | u | -2
COc1ccc(C(=O)NC(=O)NC2(C(Cl)(Cl)Cl)OCCO2)cc1 | 76* | 169% | 18% | 6% | 170% | 51*
CCCC(=O)N(C)c1nnc(-c2ccc(OC)cc2)s1 | 46 | 10µM* | -3% | 5% | 76% | 13*
c1ccc2[nH]c(CSc3nc4ccccc4s3)nc2c1 | 55* | -26% | u | -2% | u | 44*
CN(C)CCNC(=O)c1scc2c1CCCC2 | -7 | 0% | -6% | 3% | 72% | -2
CN1C2CCC1CC(OC(=O)c1cc(Cl)cc(Cl)c1)C2 (configuration not stated) | -7 | 12% | 14µM* | 10% | u | -3
Cc1cc2cc(C(c3nnnn3Cc3ccco3)N3CCc4ccccc43)c(=O)[nH]c2cc1C (configuration not stated) | -6 | u | u | -25% | 0% | -2
CCCNS(=O)(=O)c1ccc(NC(=O)Cc2cccs2)cc1 | 21 | 44% | 27% | 2% | 28% | 19*
O=c1c2c(nc3cc(-c4ccc(Cl)cc4)[nH]n13)CCS2 | 30 | -77% | 1% | 11% | 76% | 51*
CC1(C(=O)NS(=O)(=O)c2cccc(Cl)c2)CCN1C(=O)C1CCCCC1 (configuration not stated) | x | x | x | -8% | x | x
O=C(NNC(=O)c1ccc(F)cc1F)c1ccc(-n2cnnn2)cc1 | -10 | 22% | 9% | 13% | 14% | -3
Cc1ccc(C)c(NC(=O)Nc2ccc3c(c2)OCO3)c1 | 55* | 51% | -12% | -4% | 169% | 47*
Oc1[nH]c2ccc(Br)cc2c1N=NC(=S)NCC1CCCO1 (configuration not stated) | -6 | u | 11µM* | 52% | 5.9µM* | -2
COc1ccccc1NC(=O)COc1cc(Br)c(CNCCCN2CCOCC2)cc1OC | 2 | 12% | 11µM* | 0% | u | 8
CC1(C)O[C@H]2C[C@@H]3[C@H]4CCC5=CC(=O)C=C[C@]5(C)[C@@]4(F)[C@@H](O)C[C@]3(C)[C@]2(C(=O)CO)O1 | 7 | 9.5µM* | x | x | u | -3
O=C(Oc1ccc2c(c1)OCO2)c1cccs1 | 40* | 6% | 14% | 5% | -14% | 27*
CC(C)[C@H]1COCCS(=O)(=O)N1Cc1cccc(Cl)c1 | -4 | u | -4% | -4% | 12% | -2
SMILES | Shiga toxin inh | Pf growth 96h | HCV inh | AMA1 RON2 block | Pf growth 48h | CHX counter
COc1cc(S(=O)(=O)NC2CCCCC2)c(C)cc1C | 10 | 58% | 5% | -7% | -8% | 1
O=C(Nc1ccc(C(=O)NCC2CCN(Cc3ccccc3F)CC2)cc1)C1=CSCCO1 | 29 | u | -9% | -1% | -12% | 14*
O=C(NC1CCCCC1)C(c1ccncc1)N(Cc1ccccc1)C(=O)c1ccc(-c2ccccc2)[nH]1 (configuration not stated) | -13 | -3% | 13µM* | -27% | u | -2
Cc1c(Cl)cccc1N1C(=O)CC(Sc2ccccc2N)C1=O (configuration not stated) | x | x | x | -2% | x | x
N[C@@H](COC(c1cccc(F)c1)c1ccccc1OCc1ccccc1)C(=O)O (some centres not stated) | -6 | x | x | x | x | -8
CCOC(=O)Cc1csc(NC(=O)c2cccc([N+](=O)[O-])c2)n1 | 4 | 55% | -22% | -3% | 6% | 0
CCCCCCCCCC[N+](C)(C)CC/C=C1/c2ccccc2Sc2ccc(Cl)cc21 | 21 | 3.7µM* | u | -15% | x | -1
Clc1ccc(/C=N/N2CCN(Cc3ccccc3Cl)CC2)cc1 | -4 | 1% | -8% | 13µM* | -4% | 9
COC(=O)C1CCN(CC(=O)Nc2ccc(OC)c(Cl)c2)CC1 | 6 | u | 14% | 5% | 37% | 13
Cc1ccc(C(=O)OCCc2sc[n+](Cc3ccccc3)c2C)cc1 | -6 | 1µM* | 7% | 1% | 1.5µM* | -2
CCc1ccc(NC2=NCC(=O)N2c2ccc3c(c2)OCCO3)cc1 | 2 | x | 5% | -7% | -7% | -4
O=C(N/N=C/c1cccnc1)c1ccc2ccccc2c1O | 38* | -17% | -1% | 97% | 26% | 20*
O=C(OCc1ccccc1Cl)c1cccnc1Cl | 49 | x | -9% | 5% | 4% | 14
COc1cccc(=O)c2c(C)n(-c3cc(C)cc(C)c3)c(C)c12 | -7 | 2.6µM* | -23% | -8% | 3.3µM* | -2
Oc1oc(-c2cccc3ccccc23)nc1/C=N/c1nccs1 | 19 | -3% | 9% | 2%[2.32 µM] | 14% | 2
O=C(NCCCCNC(=O)c1ccc(F)cc1)c1ccc(F)cc1 | -8 | 2.6µM* | 6% | 9% | 3% | -4
